Screening results (PubChem)
Only some compounds are listed: those with a hit (about 1.6% of all), similar ones and a draw of the others.
Platelet DG rel: platelet dense granule release activity; human platelet-rich plasma, SFLLRN dense granule ATP release, luminescence; inhibition, %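 (compounds screened at 7.5 µM in platelet-rich plasma)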; actives 0.22% (n = 300,000);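 active = mean replicate score, as percent of positive control, at or above 50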
STAT1 blocker: STAT1 signaling inhibition. NIH 3T3 STAT1-luciferase reporter, IFN-gamma, luminescence. actives 0.35% (n = 200,000). inhibition, % at 5.5 µM;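 active = inhibition above a set limit, the mean inhibition across all tested compounds plus 3 SD, cut at about 34% in these data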;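 also: 0% = IFN-gamma with DMSO and 100% = IFN-gamma with 300 µM nifuroxazide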
PPC-1+TRAIL kill: PPC-1 cancer cell killing with TRAIL present; actives 0.41% (n = 220,000); PPC-1 cells + TRAIL, ATPLite viability luminescence; cell killing (% activity), % at 4 µM or 5 µM;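 active = cell killing above 50% in the first pass at 4 µM, then a duplicate retest at 5 µM averaging 50% or more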;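 also: plate controls were cells with TRAIL plus DMSO for no effect and medium-only wells lacking cells for full effect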
C8 TRAIL sens: caspase-8 TRAIL sensitization | NB7+C8 cells + TRAIL, ATPlite viability luminescence | inhibition (viability loss, TRAIL sensitization), % at 10 µM | actives 1% (n = 360,000);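 active = compounds causing at least 50% loss of cell viability in the single-dose screen, relative to plate controls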
STAT3 inh: inhibitors of IL-6 induced STAT3 signaling | actives 0.89% (n = 190,000) | inhibition, % at 5.5 µM | U3A cells, IL-6 STAT3-luciferase reporter, luminescence; host cell line lacks STAT1;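 active = inhibition above the mean inhibition across all screened compounds plus 3 SD, cut at about 44% in these data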;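 also: 0% = DMSO only wells and 100% = 100 µM nifuroxazide control wells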
PPC1 cytotox: kills PPC-1 cells | shares compounds with PPC-1+TRAIL kill | PPC-1 viability, ATPlite luminescence, overnight | cytotoxicity, % at 5 µM | actives 50% (n = 1,200) | AID 1447;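 active = reconfirmed compounds whose average cytotoxicity reaches 50% or more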;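 also: 0% = DMSO-treated cells and 100% = wells holding medium but no cells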
An asterisk follows results filed as active; · = no result given.

SMILES	Platelet DG rel	STAT1 blocker	PPC-1+TRAIL kill	C8 TRAIL sens	STAT3 inh	PPC1 cytotox
Cc1cccc(N(C(=O)CCC(=O)Nc2cc(C)on2)C(C(=O)NC2CCCC2)c2ccccc2)c1 (centres undefined)	6.4	·	·	-2.4	·	·
Cc1ccc(/C=C/C(=O)O)cc1S(=O)(=O)N1CCc2ccccc2C1	9.6	4.4	-4.0	-2.1	5.9	·
CCc1sc(C(=O)N2CCc3ccccc32)cc1C	12.6	-36.4	25.9	56.3*	22.6	31.0
O=C(C1CCCO1)N(c1cccc(Cl)c1)C1C=CS(=O)(=O)C1 (centres undefined)	-10.2	-2.5	3.9	-6.5	-1.0	12.1
O=C(/C=C/c1ccco1)Nc1ccc2c(c1)OCCO2	·	-5.2	64.2*	64.5*	41.1	63.1*
Cc1ccc(-c2sc(C(=O)NN)c(C)c2C#N)cc1	6.9	·	73.1*	34.4	·	76.0*
Cc1ccc2oc(/N=C(\N)NC(=O)C(C)(C)C)nc2c1	24.4	·	83.2*	86.3*	·	83.1*
CCn1cc(-c2cc(C(=O)O)c3ccccc3n2)cn1	16.0	22.6	51.3*	62.4*	22.1	54.8*
O=C1OCCOC2CCCc3oc(C4=CCCCC4)c1c32 (centres undefined)	·	·	·	-12.9	·	·
COCCSc1ccccc1C(=O)NCc1ccc(S(N)(=O)=O)cc1	10.5	-8.5	6.0	4.2	-1.9	7.0
CCCOc1ccc2cc(-c3ccccn3)c(=O)oc2c1	43.8	39.0*	79.2*	89.1*	98.5*	80.4*
COc1cc(SC)ccc1C(=O)Nc1ccc(Br)cn1	13.5	·	88.5*	86.5*	·	88.2*
CCOc1ccc(CCNC(=O)C2CCCN(S(=O)(=O)N3CCCCC3)C2)cc1OCC (centres undefined)	·	·	·	-3.2	·	·
O=C1c2cccc3c([N+](=O)[O-])ccc(c23)C(=O)N1CCc1ccccn1	-2.7	·	24.2	43.6	·	12.1
Cc1cc(C)cc(NC(=O)CSc2nnc(-c3ccccc3C)o2)c1	-0.7	5.0	22.3	12.8	25.7	·
CN(C)c1ccc(/C=C(\C#N)c2ccccc2)cc1	·	·	24.1	47.5	·	·
COc1cc(/C=C/C(=O)c2c(O)cc(C)oc2=O)cc(OC)c1O	4.1	-1.7	-3.6	9.2	-2.3	·
CC(NCCCSc1ccccc1)C(O)c1ccc(O)cc1 (centres undefined)	·	·	·	18.9	·	·
COc1ccccc1-c1nnc(Nc2nc3c(OC)cccc3s2)o1	10.5	-31.3	7.0	29.8	-45.0	·
O=C1CCCN1CCCNc1nc(NCc2cccs2)nc2ccsc12	·	·	·	-3.9	·	·
Fc1cccc(NCCc2c[nH]c3ccccc23)n1	-0.6	·	·	19.4	·	·
Cn1c(=O)c2cc(NC(=O)NCc3ccc(F)cc3)ccc2n1C	·	·	·	24.4	·	·
Cc1ccc(/C=C/C(=O)C2C(=O)c3ccccc3C2=O)cc1	-0.6	34.0	94.8*	85.1*	60.5*	94.1*
COc1ccc(S(=O)(=O)Nc2ccccn2)c(C)c1C	0.5	4.1	-5.0	-2.6	4.0	-1.7
COC(=O)[C@@]1(Sc2ccc(C)cc2)CC(=O)N[C@@H]1c1ccc(Br)cc1	·	·	·	-5.0	·	·
SMILES	Platelet DG rel	STAT1 blocker	PPC-1+TRAIL kill	C8 TRAIL sens	STAT3 inh	PPC1 cytotox
CC(=O)Oc1ccc(/C=C2/CCc3ccccc3C2=O)cc1	30.6	·	38.4	76.3*	·	44.0
CN[C@H]1C[C@H]2c3[nH]c4ccc(-c5cccc(C)c5)cc4c3CCN2C[C@H]1[C@H](C)O	·	·	·	3.9	·	·
N/C(=N\OC(=O)c1ccccc1)c1ccccn1	15.2	71.0*	43.5	49.0	71.8*	51.6*
COc1cccc(/C=N/NC(=O)c2cc3c(OC)cccc3[nH]2)c1OC	3.9	-7.0	8.0	-5.0	3.6	·
COc1ccccc1OCC(=O)N/N=C(\C)c1ccc2ccccc2c1	·	·	·	13.5	·	·
CS/C(Nc1cc(Cl)ccc1Cl)=C(/C#N)C(=O)c1ccco1	2.9	·	21.1	76.3*	·	22.6
NC(=S)NNc1ccnc2cc(Cl)ccc12	1.3	-5.1	9.6	-4.8	14.7	·
CC1CCCC/C1=N\NS(=O)(=O)c1ccc(Br)cc1 (centres undefined)	-5.1	3.8	-4.0	-0.3	4.2	11.1
